Bioassay records (PubChem)
Only some compounds are listed: those with a hit (about 1.1% of all), similar ones and a draw of the others.
HTR5A ag: counter-screen for OPRM1-OPRD1 agonists: human HTR5A agonism. P47898. HTR5A agonist assay, luminescence, cell-based. activation, % at 9.3 µM. 340,000 compounds, 0.61% hits. AID 504692; in the data active means activation mostly above about 9.5%, no sharp cut-off; inactive means mostly below about 7.6%;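 further: 0% = cells with vehicle only and 100% = reference agonist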
Target sequence (P47898 whole entry, looked up): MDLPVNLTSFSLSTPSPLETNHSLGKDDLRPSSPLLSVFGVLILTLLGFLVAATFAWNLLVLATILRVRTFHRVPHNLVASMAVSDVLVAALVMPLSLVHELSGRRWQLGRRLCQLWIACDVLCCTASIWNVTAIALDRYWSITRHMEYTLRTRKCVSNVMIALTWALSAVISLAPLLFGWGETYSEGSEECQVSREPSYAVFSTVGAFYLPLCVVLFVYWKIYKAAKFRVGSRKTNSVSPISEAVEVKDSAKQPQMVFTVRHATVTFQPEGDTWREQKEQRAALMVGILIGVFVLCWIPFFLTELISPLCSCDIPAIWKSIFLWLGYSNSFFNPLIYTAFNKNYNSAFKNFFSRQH
MOR-DOR ag: agonists of human mu-delta opioid receptor heterodimerization. cells, OPRM1-OPRD1 heterodimerization, luminescence. activation, % at 9.3 µM. P35372+P41143. 340,000 compounds, 0.3% hits. AID 504326;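 further: 0% = vehicle-treated cells and 100% = reference agonist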
MOR-DOR inv ag: mu-delta opioid heterodimer inverse agonism; 340,000 compounds, 0.21% hits; P35372+P41143; inhibition, % at 9.3 µM; cell-based MOR-DOR heterodimer luminescence; in the data active means inhibition above about 22%, passing the limit was not always enough;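 further: 0% = cells with DMSO and 100% = wells without cells with DMSO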
HTR5A inv ctr: inverse agonist of human HTR5A in OPRM1-OPRD1 counter-screen | HTR5A cell line, luminescence, inverse agonism | 340,000 compounds, 0.083% hits | AID 504634 | inhibition, % at 9.3 µM | P47898; in the data active means inhibition mostly above about 23%, no sharp cut-off; inactive means mostly below about 18%;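 further: 0% = cells with DMSO and 100% = no-cell wells with DMSO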
OPRM1-D1 ag cf: OPRM1-OPRD1 heterodimer agonism, confirmation | shares compounds with MOR-DOR ag | cells, MOR-DOR heterodimerization, luminescence complementation | activation, % at 9.3 µM | 830 compounds, 45% hits | AID 504904;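 further: 0% = vehicle-treated cells and 100% = reference agonist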
HTR5A ag ctr2: HTR5A agonism, opioid heterodimer counter-screen | shares compounds with MOR-DOR ag | HTR5A agonist counterscreen, cell luminescence | activation, % at 9.3 µM | 830 compounds, 8% hits | AID 504905; in the data active means activation above about 17%;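 further: 0% = vehicle-treated cells and 100% = reference agonist response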
An asterisk follows results filed as active; i = inactive; x = no result shown. Unless noted, no stated cut-off is given here; in the data, active means activation above about 18%; inactive means the rest.

SMILES | HTR5A ag | MOR-DOR ag | MOR-DOR inv ag | HTR5A inv ctr | OPRM1-D1 ag cf | HTR5A ag ctr2
CCCCN(CCCC)S(=O)(=O)c1ccc2[nH]c(=O)[nH]c2c1 | 4.4 | -1.4 | 7.2 | -10.4 | x | x
CC(C)[C@H](NC(=O)c1c(F)cccc1F)C(=O)Nc1cccc(Br)c1 | 8.2 | 21.9* | -126.2 | -31.9 | 11.9 | -0.4
CC(=O)Nc1cccc(/C(C)=N/NC(=O)c2cccc(S(=O)(=O)N3CCOCC3)c2)c1 | -0.1 | -0.9 | 4.7 | -23.6 | x | x
CCOc1ccc(NC(=O)NCCN2CCN(c3ccccc3F)CC2)cc1 | 0.7 | -1.9 | 9.3 | -2.6 | x | x
COc1ccc(C2=NOC(C)(c3nnc(-c4ccccc4)o3)C2)cc1 (configuration not stated) | 1.0 | -0.6 | 3.4 | 4.0 | x | x
COc1ccccc1N1CCN(C(=O)c2sc3nc(C)nc(N4CCN(c5ccccn5)CC4)c3c2C)CC1 | 15.8 | 109.5* | i | -42.4 | 133.9* | -2.7
Cc1ccc(NC(=O)CNCC(c2ccccc2)N(C)C)cc1F (configuration not stated) | 2.6 | 39.5* | -205.5 | 16.0 | -2.0 | -2.8
O=C(CSc1ccc(Cl)cc1)Nc1ccc(-c2nc3ccccc3[nH]2)cc1 | 12.6* | 32.1* | -144.2 | 4.1 | 171.3* | 6.2
O=C1C(Nc2ccc(O)cc2)=C/C(=N/S(=O)(=O)c2cccs2)c2ccccc21 | 4.7 | 24.0* | -123.0 | 25.4 | -0.2 | -0.2
OCCCN=C1CCCc2c1[nH]c1ccc(Cl)cc21 | 4.9 | -0.4 | 1.9 | -11.3 | x | x
O=C(NCCc1ccccc1)C(=O)NCC1OCCN1S(=O)(=O)c1ccc(F)cc1 (configuration not stated) | -3.8 | 0.2 | -0.8 | -17.0 | x | x
COc1ccc(-n2cc(CNCc3cccnc3)c(-c3cccc(F)c3)n2)cc1 | 1.3 | 55.0* | -279.1 | -3.7 | 404.1* | 1.7
COc1ccc2cc(C)c(SCC(=O)Nc3cc(C)on3)nc2c1 | 0.5 | 18.4* | -109.8 | -1.1 | 9.9 | 4.3
CC(=Nc1ccccc1)C1=C(O)C(Cc2ccccc2)NC1=O (configuration not stated) | -0.8 | -0.9 | 4.4 | 3.1 | x | x
Oc1ccc(Br)cc1CNc1cccc2cccnc12 | 0.7 | 18.6* | -88.8 | -2.8 | -2.4 | -9.1
CS(=O)(=O)Nc1cccc(C(=O)CC2(O)C(=O)Nc3ccccc32)c1 (configuration not stated) | -1.7 | -2.8 | 16.5 | 4.5 | x | x
COc1ccc(Cl)cc1NC(=S)NCc1ccccn1 | 2.3 | -2.7 | 14.6 | 3.0 | x | x
NC1=C(Cl)C(=O)c2ccc(S(N)(=O)=O)cc2C1=O | 15.8* | 38.7* | -193.5 | -61.3 | 2.6 | 2.4
CCOc1ccc(S(=O)(=O)N2CN3CCN(C3)C2)cc1 | 2.2 | -1.7 | 9.5 | -14.3 | x | x
O=C(Cn1nc(C(F)F)cc1C1CC1)N1CCCC1 | -0.8 | -2.1 | 13.7 | 2.2 | x | x
COc1ccc(-c2nc(CN3CCC(c4ccccc4)CC3)c(C)o2)cc1OC | 3.6 | 4.4 | -22.2 | 6.2 | x | x
CC(CCc1ccccc1)NC(=O)c1ccc(NC(=O)c2ccccc2)cc1 (configuration not stated) | 1.5 | 25.5* | -181.5 | -4.2 | 6.7 | 2.3
Cc1nn(C)c(C)c1C(C)NC(=O)c1cc(COc2ccc(F)c(F)c2)on1 (configuration not stated) | 1.0 | -1.7 | 8.5 | 18.4 | x | x
O=C(NCc1ccc2c(c1)OCO2)C1CC(=O)N(CCc2ccccc2)C1 (configuration not stated) | -2.7 | -1.5 | 8.8 | 8.0 | x | x
CCN(c1ccccc1)S(=O)(=O)c1cc(C(=O)NCC(c2ccc(OC)cc2)N(C)C)ccc1C (configuration not stated) | 4.5 | 20.5* | -107.4 | -16.3 | 6.2 | 2.4
SMILES | HTR5A ag | MOR-DOR ag | MOR-DOR inv ag | HTR5A inv ctr | OPRM1-D1 ag cf | HTR5A ag ctr2
CCOC(=O)C1=C(C)N(CCCC(=O)O)C(=O)NC1c1ccccc1OS(=O)(=O)c1ccc(C)cc1 (configuration not stated) | -1.9 | 62.1* | -339.7 | 4.8 | 57.5* | 5.0
Cc1ccc(NC(=O)Cn2nnc(C(=O)Nc3ccc(C)c(C)c3)c2N)cc1 | 4.5 | -0.8 | 3.8 | -13.6 | x | x
CN(C)C(CNC(=O)c1cccc(S(=O)(=O)N(C)C)c1)c1ccccc1 (configuration not stated) | 4.3 | 32.7* | -177.8 | -15.3 | 1.6 | 26.3*
COc1cccc(N2CCN(c3ncnc4c3cnn4-c3ccc(C)cc3C)CC2)c1 | -1.7 | 23.4* | -129.9 | 4.4 | 27.3* | 15.2
CC(OC(=O)c1n[nH]c2ccccc12)C(=O)Nc1ccccc1[N+](=O)[O-] (configuration not stated) | -1.1 | 32.1* | -124.2 | -19.3 | 14.6 | 4.0
Cc1c(CCOC(=O)c2cc([N+](=O)[O-])cc([N+](=O)[O-])c2)sc[n+]1CC(=O)c1ccccc1 | 6.2 | 4.9 | -25.2 | -17.7 | x | x
COc1ccc(N2C(=S)N=C(Nc3ccccc3)C23CCCCC3)cc1 | 0.0 | 28.9* | -151.5 | -5.2 | 16.1 | 4.9
O=C1C(=O)c2ccc(-c3ccccc3)cc2-c2ccccc21 | 4.8 | 25.9* | -118.0 | -21.9 | 0.2 | 2.7
Cc1ccc(NC(=O)c2nnn(CC(=O)Nc3ccc4c(c3)OCO4)c2N)cc1C | 7.7 | 23.1* | -115.9 | -28.6 | 8.5 | 4.0
C=CC[C@@H](CC(=O)N(CCO)Cc1ccccc1)C(=O)N[C@@H](COC(=O)[C@@H](CC=C)CC(=O)OC(C)(C)C)Cc1c[nH]c2ccccc12 | 8.8 | 28.6* | -131.4 | -54.0 | 1.7 | -2.6
Cc1noc(C)c1COc1ccc(C(=O)N2CCN(S(=O)(=O)c3cccc(F)c3)CC2)cc1 | -2.8 | -0.8 | 4.3 | 10.0 | x | x
Cc1ccc(C)c(NC(=S)NC(NC(=O)Cc2cccc3ccccc23)C(Cl)(Cl)Cl)c1 (configuration not stated) | 2.5 | 26.6* | -155.7 | 8.8 | 4.3 | 3.7
Oc1ccccc1C=NN1CCCCCC1 | -0.9 | 1.8 | -8.9 | 3.6 | x | x
Cc1c(C(=O)NCC(c2ccco2)N(C)C)oc2c(Cl)cccc12 (configuration not stated) | 0.5 | 31.7* | -171.2 | -24.0 | 20.0* | 30.1*
O=S(=O)(NN=C1CCCCC1)c1ccccc1 | 4.3 | -1.3 | 6.6 | -18.0 | x | x
CC(=O)Cc1cc(O)c2ccccc2c1OC(=O)c1ccc(Br)cc1 | 8.3 | 19.8* | -100.6 | 0.8 | 10.9 | 13.2
O=C(Nc1ccc2c(c1)CCC2)c1cnn2c1NC(c1ccco1)CC2C(F)(F)F (configuration not stated) | 3.2 | 23.4* | -104.3 | 9.8 | 7.0 | 2.5
[N-]=[N+]=NCC/C=C\C1NS(=O)(=O)OCC1O (configuration not stated) | 1.1 | -2.9 | 13.3 | 7.3 | x | x
c1ccc(CNc2c3ccccc3nc3ccccc23)cc1 | -1.3 | 22.1* | -122.2 | 5.0 | 0.8 | -2.2
Cc1ccc(-c2csc3ncnc(-n4nnc5ccccc54)c23)cc1 | 9.3 | 22.9* | -121.5 | -0.1 | 2.2 | 0.1
